FLuc counter: firefly luciferase modulation, counter-screen for miR-21 project; 360,000 tested, 6.9% active; purified FLuc, Km substrates, luminescence inhibition; Potency, µM (titrated, usually from 57.5 µM), for the others: at the highest dose activity change, negative = inhibition, actives largely listed as inhibitors;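 note: plate controls were vehicle for no effect and reference inhibitor for full effect; nearly all actives have a fitted effect of over 55% in size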
Target sequence (P08659 whole entry, looked up): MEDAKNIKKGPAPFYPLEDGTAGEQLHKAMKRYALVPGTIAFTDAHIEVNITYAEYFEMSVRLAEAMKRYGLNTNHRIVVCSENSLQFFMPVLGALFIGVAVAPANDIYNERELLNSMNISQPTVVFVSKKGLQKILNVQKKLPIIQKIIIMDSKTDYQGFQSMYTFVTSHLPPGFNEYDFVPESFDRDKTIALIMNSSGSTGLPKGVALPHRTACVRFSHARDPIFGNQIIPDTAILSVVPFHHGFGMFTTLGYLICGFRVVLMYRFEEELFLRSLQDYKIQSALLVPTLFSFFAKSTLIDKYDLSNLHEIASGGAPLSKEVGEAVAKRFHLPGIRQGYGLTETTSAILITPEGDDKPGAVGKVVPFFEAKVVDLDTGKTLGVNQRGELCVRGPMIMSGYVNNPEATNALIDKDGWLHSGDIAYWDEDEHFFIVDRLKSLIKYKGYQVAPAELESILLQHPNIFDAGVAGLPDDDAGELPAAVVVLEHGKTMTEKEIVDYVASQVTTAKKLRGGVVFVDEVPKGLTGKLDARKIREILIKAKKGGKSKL
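Purified P. pyralis luciferase (10nM final) with 10uM D-luciferin and 10uM ATP (Km levels) in 50mM Tris acetate pH 7.5, 10mM Mg acetate, 0.01% Tween-20, 0.05% BSA; qHTS 6-point titration, ~60 µM downward; luminescence read.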
NPC1 prom act: NPC1 promoter activation. Potency, µM (top dose mostly 9.22 µM), inactives show top-dose activation, usual class: activators. Huh7 NPC1 promoter luciferase reporter, 24 h. 320,000 tested, 2.4% active; note: % of control where 0% means no effect; nearly all actives have a fitted effect of over 60% in size
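Compounds in DMSO were transferred onto Huh7 NPC1-luciferase reporter cells pre-incubated 2 h; after 24 h at 37 °C, Amplite reagent was dispensed and luminescence recorded 10 min later.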
uPA surface inh: inhibitors of cell surface uPA generation | 330,000 tested, 0.31% active | Potency, µM (series often up to 38.3 µM), for inactives: at the highest dose activity change, negative = inhibition, most hits filed as inhibitors | cell surface uPA generation assay, qHTS; active = well fitted inhibition curve with a large enough effect; inconclusive = small, poorly fitted or top-dose-only effect; inactive = no such curve, though single readings can be large or run the other way; tested in mouse RAW 264.7 cells; note: % is set by controls: 0 for no effect and ±100 for the full control effect; nearly all actives have a fitted effect of over 55% in size
Rab9 prom act: activates the Rab9 promoter. Huh7 Rab9 promoter-luciferase reporter, luminescence, 24 h. Potency, µM (doses to about 9.22 µM), for inactives: at the highest dose activation, negative = inhibition, hits mostly activators. 320,000 tested, 2.8% active; note: % of control where 0% means no effect; nearly all actives have a fitted effect of over 60% in size
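Huh7 cells stably carrying a Rab9 promoter-luciferase reporter, 1500 cells per well in OP-MEM I with 10% FBS, treated with compound 24 hours at 37C. Luciferase activity read by luminescence after 10 minutes with Amplite reagent.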
SMN2 splice enh: increases expression of the SMN2 splice variant | HEK293 SMN2-luciferase splicing reporter, luminescence, 30-36 h | Potency, µM (top dose mostly 46.1 µM), without a hit: at the top dose activity change, positive = activation, hits mostly activators | 210,000 tested, 2.8% active; note: % of control where 0% means no effect; nearly all actives have a fitted effect of over 55% in size
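HEK293 cells carry an SMN2 minigene-luciferase reporter in which exon 7 inclusion puts luciferase in frame. Cells were seeded at 2000 cells/well, attached for 10-12 hours, then exposed to compounds for 30-36 hours at 37C before ONE-Glo luminescence.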
ELG1 genotox: genotoxicity induction in ELG1-luciferase HEK293T cells | HEK293T ELG1-luciferase reporter, luminescence, 16 h | Potency, µM (doses to about 46 µM), for inactives: top-dose activity change, positive = activation, usual class: activators | 330,000 tested, 1.3% active; note: % of control where 0% means no effect; nearly all actives have a fitted effect of over 60% in size
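After overnight (16 hr) compound treatment at 37 °C, ELG1-luciferase HEK293T cells were lysed with ONE-Glo; luminescence quantified 30 min later at room temperature.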
Starred values were filed as active, the others as inactive; ? = inconclusive; nt = no result given; [ ] = dose if it differs, or a comment. Shown are actives, neighbours in structure and some others; about 7.3% of the full set was active somewhere. Unless noted, calls come from the whole dose curve; as a rule, active = well fitted curve in the direction sought with a large enough effect; inconclusive = small, poorly fitted or top-dose-only effect, or another doubt; inactive = no such curve, though single readings can be large; an effect the other way counts as inactive or inconclusive. Potency is the fitted concentration of half-maximal effect.

SMILES | FLuc counter | NPC1 prom act | uPA surface inh | Rab9 prom act | SMN2 splice enh | ELG1 genotox
OCCN1CCN(C(=S)Nc2ccc(Oc3ccccc3)cc2)CC1 | 2% | 1% | 4% | 1% | -1% | -3%
O=C(Oc1ccc(Nc2ncnc3ccccc23)cc1)c1cccnc1 | -2% | 2% | ? | 2% | 10% | 4%
CCC(C(=O)NCc1cc(OC)ccc1OC)n1nc(C)c2sc3ccccc3c2c1=O (stereo not drawn) | -10% | nt | nt | nt | 1% | nt
CCCCOC(=O)c1ccc(NC(=O)c2csnn2)cc1 | -4% | nt | nt | nt | nt | nt
O=C(COc1ccccc1Cl)c1ccc2c(c1)CCCC2 | 11µM* | ? | 15% | 3.5µM* | 14µM* | ?
O=C(CSc1ccccn1)Nc1ccc2c(c1)CCC2 | 12µM* | 17% | 3% | ? | nt | ?
CCC(=O)Nc1ccc(NC(=O)c2oc3ccccc3c2C)cc1 | 5.4µM* | -5% | -18% | -9% | nt | 9%
O=C(O)c1ccc(/C=C/c2nc3ccccc3c(=O)[nH]2)cc1 | 15µM* | 12% | 8% | -5% | nt | -3%
Cc1nc(-c2coc3cc(OCC(=O)O)ccc3c2=O)cs1 | 1.9µM* | -5% | nt | -10% | -6% | -9%
CCOc1ccc(CN(C(=O)c2cc3ccccc3oc2=O)C2CCS(=O)(=O)C2)cc1 (stereo not drawn) | 12µM* | ? | -2% | 3.2µM* | nt | ?
COc1ccc(C2c3[nH]c4ccccc4c3CCN2Cc2cccn2-c2ncccn2)cc1C (stereo not drawn) | -19% | 8% | -2% | -9% | nt | -5%
O=C1NC(c2ccccc2Br)=N/C1=C\c1ccco1 | 0.38µM* | 13% | -4% | ? | nt | ?
Cc1occc1C(=O)Nc1cccc(C(F)(F)F)c1 | -15% | -9% | 1% | -9% | -36% | 2%
CCc1ccc(-c2cc(C)no2)cc1S(=O)(=O)N1CCN(c2ccccn2)CC1 | -1% | 2% | -10% | -9% | nt | -14%
CC(C)(C)[C@H]1COC(=O)[C@H](Cc2ccc(F)cc2)CC/C=C/C[C@@H](CC(=O)N[C@H](CO)Cc2ccccc2)C(=O)N1 | nt | nt | 12% | nt | nt | 0%
CN(C(=O)CSc1nnc(-c2ccco2)o1)C1CCCCC1 | -16% | 26% | 9% | ? | 14% | ?
Oc1c(Br)cc(C=Nc2ccc3nc(-c4ccccc4)[nH]c3c2)c(O)c1Br | 11µM* | ? | -1% | 2.8µM* | nt | 1%
O=C(N/N=C(\c1ccccc1)c1ccccn1)c1cccc([N+](=O)[O-])c1 | 0% | -25% | ? | -7% | -108% | ?
O=C(CCc1ccccc1)c1ccc2c(c1)OCCCO2 | 4.3µM* | 3.2µM* | 5% | 0.63µM* | ? | 4.1µM*
CC(C)n1cnnc1SCC(=O)NCC(=O)Nc1ccc(F)cc1 | 3% | 5% | -4% | 14% | nt | -1%
O=c1nc2sc3ccccc3n2c(=O)n1-c1ccc(Cl)cc1 | -6% | 3.2µM* | -1% | 2.8µM* | 20µM* | ?
Cc1nnc(SCc2ccccc2Cl)c2cc3occc3n12 | 17µM* | nt | nt | nt | nt | nt
CCOc1ccc(NC(=O)Cn2cc(C(=O)c3ccc(F)cc3)c(=O)c3cc4c(cc32)OCO4)cc1 | 0% | nt | nt | nt | -13% | nt
CN1CCc2c(sc3c2C(=O)NC(c2ccc(OC(=O)c4ccc(C(C)(C)C)cc4)cc2)N3)C1 (stereo not drawn) | 11µM* | nt | nt | nt | -1% | nt
CC(C)(CNC(=O)c1sc2cc(Cl)ccc2c1Cl)N1CCOCC1 | ? | 0% | -2% | -4% | nt | 16µM*
SMILES | FLuc counter | NPC1 prom act | uPA surface inh | Rab9 prom act | SMN2 splice enh | ELG1 genotox
Cc1ccc(N(CC(=O)NCc2ccc(OC(C)C)cc2)S(=O)(=O)N(C)C)cc1 | -3% | nt | nt | nt | nt | nt
Cn1cccc1/C=C(/C#N)C(N)=S | -11% | -2% | 13% | 2% | 16% | -1%
Cc1nn(-c2ccccc2)c(Cl)c1/C=N/O | ? | -6% | -11% | 0% | ? | 8%
COc1ccc(/C=N/N2CCN(c3ccccc3OC)CC2)cc1Br | 15µM* | 21% | 4% | 22% | nt | 12%
Cc1nc2sc(-c3ccccc3)cc2c(=O)n1-n1cccc1 | 7.6µM* | 1.3µM* | -6% | 1.6µM* | nt | ?
O=C(COC(=O)c1ccccc1Cl)NCCC1=CCCCC1 | 17µM* | 3% | 6% | 16% | 7% | 15%
COc1cccc(CNS(=O)(=O)c2c(C)nc3sccn3c2=O)c1 | 3% | 1% | 2% | 11% | nt | 3%
CC1(C(=O)O)C=CCN1C(=O)c1ccccc1 (stereo not drawn) | 4% | -4% | -4% | 3% | -7% | -1%
CCOC(=O)c1cnc2nc(NCc3ccc(OCc4ccccc4)cc3)[nH]n2c1=O | 11µM* | 2% | nt | 2% | 19% | -3%
COc1ccc(-c2c(C(F)(F)F)[nH]n3c(=O)cc(-c4ccccc4)nc23)cc1 | 19µM* | -2% | 8% | 2% | nt | -8%
Cc1c(CC(=O)NCCC(=O)O)c(=O)oc2cc3oc4c(c3cc12)CCCC4 | 17µM* | 4% | -2% | -1% | nt | -17%
Cc1ccccc1Cc1c(C)nc2nc(SCC(=O)NCCc3ccc(Cl)cc3)nn2c1C | -15% | nt | nt | nt | 11% | nt
CS(=O)(=O)Nc1c(O)ccc2c1CCCC2C1=NCCN1 (stereo not drawn) | nt | nt | nt | nt | 2% | nt
CN1CCN(CCOc2ccc(-c3ccccc3)cc2)CC1 | ? | 3% | 7% | 0% | nt | 21%
Cc1nc(Cl)sc1C(=O)Nc1cccc(Cl)c1C | -3% | 1% | -7% | 1% | -1% | 0%
Cc1cccc(-n2c(=O)c3c(c4cc(C)ccc4n3C)n(C)c2=O)c1 | -5% | nt | nt | nt | nt | nt
CCc1ccc2c(c1)c1nc(C)sc1n2CC(=O)OC | 12µM* | 1% | 4% | -2% | -13% | -4%
Cc1noc(C)c1CSc1nc2ccccc2s1 | ? | -4% | -4% | 1% | -12% | ?
CC(C)c1ccc(OCC(=O)NNC(=S)NC(=O)c2ccco2)c(Br)c1 | ? | 0% | -7% | -1% | nt | -3%
c1ccc(C2=NNC(=NCc3ccc4c(c3)OCO4)SC2)cc1 | 27µM* | ? | 0% | ? | nt | 13%
C/C(=N\Nc1cccc2cccnc12)c1ccc(N)cc1 | 4.3µM* | 2.8µM* | 9% | 2.2µM* | 11µM* | ?
O=C(Nc1ccc(N2CCOCC2)cc1)c1cc2c(s1)CCCC2 | ? | 10% | -3% | 2% | -12% | 11%
CC(C)(C)CC(=O)Nc1cccc(-c2cn3cccnc3n2)c1 | 11µM* | ? | ? | 2.5µM* | 11µM* | ?
CCOC(=O)c1c(C)[nH]c(C)c1S(=O)(=O)N1CCC(C(=O)NCc2ccc(F)cc2)CC1 | -7% | nt | nt | nt | nt | nt
Cc1ccc(N(Cc2cccs2)C(=O)Nc2cccc(Cl)c2)cc1 | -10% | nt | nt | nt | nt | nt
CC(C)(C)c1ccc(C(=O)Nc2ccc(Oc3cccnc3)nc2)cc1 | 8.5µM* | -26% | -16% | -40% | nt | -10%
Cc1ccc(C)c(N2CCN(C(=O)c3cc4c(=O)oc5ccccc5c4s3)CC2)c1 | 1% | nt | nt | nt | -9% | nt
Cc1nc2cc(NC(=O)N3CCCCC3)ccc2n1C | ? | 20% | 12% | 30% | 13µM* | ?
